# Data reported in PubChem BioAssay (EPA / NIEHS).
# Inconclusive results are not listed. The source made the active and inactive calls. How the source made its calls, unless noted: active means hit-call score of the fitted dose curve at least 0.9, where 1 is the maximum; inactive means score below 0.9.
# Legend:
# [1] = CCTE_Shafer_MEA_dev_firing_rate_mean: CCTE's Neural Network Formation Assay for Mean Firing Rate, Shafer Lab (AID 2284031)
# Summary of the method: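 Primary rat cortical neurons on 48-well MEA plates, exposed from plating day 0 with dosing renewed on DIV 5 and 9. Mean well firing rate over active electrodes, recorded days 5, 7, 9, 12, summarised as trapezoidal AUC.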
# [2] = CCTE_Shafer_MEA_dev_active_electrodes_number: CCTE's Neural Network Formation Assay for Number of Active Electrodes, Shafer Lab (AID 2284040; active means hit-call score of the fitted dose curve at least 0.9, where 1 is the maximum)
# Summary of the method: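 Primary rat cortical neurons on 16-electrode MEA wells, exposed from day 0 through day 12 with compound renewed at DIV 5 and 9 feeds. Active electrodes (mean firing ≥5 spikes/min) counted at DIV 5, 7, 9, 12; trapezoidal AUC across days, loss-of-signal versus DMSO.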
# [3] = CCTE_Shafer_MEA_dev_burst_rate: CCTE's Neural Network Formation Assay for Burst Rate, Shafer Lab (AID 2284042)
# Summary of the method: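 Rat primary cortical cultures on PEI/laminin MEA; compound from plating, re-dosed at DIV 5, 9 media change. Single-electrode bursts/recording length, well mean of active electrodes; AUC over DIV 5–12 recordings; loss-of-signal vs DMSO.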
# [4] = CCTE_Shafer_MEA_dev_interburst_interval_mean: CCTE's Neural Network Formation Assay for Mean Interburst Interval, Shafer Lab (AID 2284046);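 further: well-mean interburst interval of bursting electrodes as AUC over four recording days; curve fitted for decrease in interburst interval relative to DMSO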
# Summary of the method: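 Rat cortical neurons, 1.5 x 10^5 cells/well, 48-well MEA; compound from day 0 through DIV 12, media and treatment renewed DIV 5/9. Recordings DIV 5, 7, 9, 12; well-mean interburst interval → trapezoidal AUC, loss direction vs DMSO.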
# [5] = CCTE_Shafer_MEA_dev_inter_network_spike_interval_mean: CCTE's Neural Network Formation Assay for Mean Inter-network Spike Interval, Shafer Lab (AID 2284047);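 on AC50: potency for a decrease in mean inter-network spike interval below DMSO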
# Summary of the method: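 Primary rat cortical neurons on PEI-coated 48-well MEAs (16 electrodes/well) were exposed from plating day 0 to DIV 12, with dosing renewed at DIV 5 and 9. Recordings at DIV 5, 7, 9, 12 were collapsed by trapezoidal AUC, loss-of-signal fit vs DMSO.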
# [6] = CCTE_Shafer_MEA_dev_network_spike_number: CCTE's Neural Network Formation Assay for Number of Network Spikes, Shafer Lab (AID 2284048);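 further: synchronized bursts across electrodes counted on days 5 7 9 12 and integrated as AUC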
# Summary of the method: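 Primary rat cortical neurons were seeded at 1.5 x 10^5 cells/well on PEI-coated 16-electrode MEA wells with laminin, exposed from plating day 0, compound renewed at DIV 5 and 9. Network spikes were recorded on days 5, 7, 9, 12 and summarized as trapezoidal AUC versus DMSO.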
# [7] = CCTE_Shafer_MEA_dev_network_spike_peak: CCTE's Neural Network Formation Assay for Mean Number of Electrodes in Network Spike, Shafer Lab (AID 2284049);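 on AC50: fitted for loss of signal meaning fewer electrodes in network spikes than DMSO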
# Summary of the method: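 Continuous 12-day exposure of rat cortical cultures, starting at plating, on MEA plates. Endpoint: electrodes participating in network-spike peaks, AUC across DIV 5–12, DMSO as negative control.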
# [8] = CCTE_Shafer_MEA_dev_spike_duration_mean: CCTE's Neural Network Formation Assay for Mean Spike Duration, Shafer Lab (AID 2284051);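 further: mean network spike duration pooled as area under curve over DIV 5 to 12 recordings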
# Summary of the method: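 Rat cortical primary cultures, 48-well MEA (16 electrodes/well); compound from plating, renewed DIV 5, 9. Network spike duration (AxIS adaptive detector) recorded DIV 5/7/9/12, combined as trapezoidal AUC; loss direction vs DMSO.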
# [9] = CCTE_Shafer_MEA_dev_per_network_spike_spike_number_mean: CCTE's Neural Network Formation Assay for Mean Number of Spikes in a Network Spike, Shafer Lab (AID 2284053);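 on AC50: fitted as decrease in spikes per network spike relative to DMSO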
# Summary of the method: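 Rat cortical primary cultures on 48-well MEA; compound from day 0, re-dosed with full media change DIV 5, 9. Recorded DIV 5, 7, 9, 12; spikes in 0.05 s window at network-spike peak ÷ total network spikes; AUC; loss vs DMSO.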
# [10] = CCTE_Shafer_MEA_dev_per_network_spike_spike_percent: CCTE's Neural Network Formation Assay for Percent of Spikes in a Network Spike, Shafer Lab (AID 2284054)
# Summary of the method: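 Primary rat cortical neurons on 16-electrode MEA wells (PEI-coated, laminin at plating), exposed from day 0 with renewal at DIV 5 and 9; spikes within 0.05 s of network-spike peaks over total spikes, AUC across days 5, 7, 9, 12.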
# [11] = CCTE_Shafer_MEA_dev_LDH: CCTE's Lactate Dehydrogenase Assay for Cytotoxicity in the Neural Network Formation Assay, Shafer Lab (AID 2284068; active means hit-call score of the fitted dose curve at least 0.9, where 1 is the maximum;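 further: exposure for twelve days from plating with re-dosing on DIV 5 and 9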)
# Summary of the method: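 Rat cortical primary neurons, MEA culture; dosing day 0–12, full medium plus compound exchange DIV 5, 9. Read-out: LDH enzyme activity, spectrophotometric. DMSO = negative control/baseline; signal loss → cytotoxicity.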
# [12] = UKN5_HCS_SBAD2_cell_viability: Viability Assessment in the University of Konstanz (UKN) Leist Lab Neurite Outgrowth Assay in human iPSC-derived immature Dorsal Root Ganglia Neurons (UKN5) (AID 2284056)
# Summary of the method: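 iPSC-derived immature peripheral neurons (SBAD2) seeded on Matrigel with CHIR99021, SU5402 and DAPT, dosed 1 h later for 24 h. Viability from Hoechst H-33342 and calcein-AM live staining, high-content imaging; bidirectional fit versus DMSO.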
# [13] = CCTE_Deisenroth_AIME_384WELL_CTox_Active: Cytotoxicity Assessment (CTOX) in CCTE's 384-well Estrogen Receptor Transactivation Assay with AIME metabolic competence (metabolism positive), Deisenroth Lab (AID 2284037; active means hit-call score of the fitted dose curve at least 0.9, where 1 is the maximum;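 further: chemicals first conditioned 2 h by alginate-bound induced rat liver S9 before cells; activity means signal loss indicating cell death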)
# Summary of the method: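 VM7Luc4E2 breast cells received medium pre-incubated 2 h with chemical over alginate microspheres holding induced male Sprague Dawley rat liver S9; viability read 24 h later by protease-substrate fluorescence. Loss of signal, bidirectional fit, 0.002–200 uM.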
# [14] = CCTE_Deisenroth_AIME_384WELL_CTox_Inactive: Cytotoxicity Assessment (CTOX) in CCTE's 384-well Estrogen Receptor Transactivation Assay without AIME metabolic competence (metabolism negative), Deisenroth Lab (AID 2284039; active means hit-call score of the fitted dose curve at least 0.9, where 1 is the maximum;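 further: cell viability via live-cell protease substrate cleaved to fluorescent probe; cells exposed 24 h to medium preincubated 2 h with alginate-water beads without S9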)
# Summary of the method: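 VM7Luc4E2 human breast cells received conditioned medium from a 2 h incubation of chemical with alginate-water microspheres (no S9), then were exposed 24 h. Viability was read as protease-substrate cleavage to a fluorescent probe; loss of signal was fitted bidirectionally over 0.002–200 uM.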
# [15] = target: Estrogen receptor (Homo sapiens) (UniProt P03372); assay: CCTE_Deisenroth_AIME_384WELL_LUC_Shift: CCTE's 384-well Estrogen Receptor Transactivation Assay with AIME metabolic competence data shift (ERTA luciferase; difference in metabolism positive and negative), Deisenroth Lab (AID 2284041);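 further: shift is response with S9 minus without S9 so positive means metabolism raised ER signal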
# Estrogen receptor (Homo sapiens), sequence (P03372 whole entry, looked up): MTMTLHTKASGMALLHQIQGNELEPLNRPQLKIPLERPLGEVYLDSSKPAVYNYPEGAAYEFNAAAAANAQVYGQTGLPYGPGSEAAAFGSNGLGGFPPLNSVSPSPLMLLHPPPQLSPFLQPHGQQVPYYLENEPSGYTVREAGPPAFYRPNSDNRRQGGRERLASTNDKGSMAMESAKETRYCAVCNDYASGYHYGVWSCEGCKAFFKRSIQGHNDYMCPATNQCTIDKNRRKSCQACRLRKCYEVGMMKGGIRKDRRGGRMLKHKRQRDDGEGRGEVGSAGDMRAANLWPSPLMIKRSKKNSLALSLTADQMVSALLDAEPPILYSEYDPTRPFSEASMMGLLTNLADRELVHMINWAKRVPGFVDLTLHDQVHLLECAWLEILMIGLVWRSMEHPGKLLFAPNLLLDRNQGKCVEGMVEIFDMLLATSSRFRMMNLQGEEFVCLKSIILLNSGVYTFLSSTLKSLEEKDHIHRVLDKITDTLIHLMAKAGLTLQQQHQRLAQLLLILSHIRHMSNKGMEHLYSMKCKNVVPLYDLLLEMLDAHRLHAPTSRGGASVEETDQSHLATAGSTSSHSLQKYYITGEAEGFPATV
# Summary of the method: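 Here, parent compounds undergo 2 h phase I metabolism by PB/BNF-induced rat S9 before 24 h transactivation in VM7Luc4E2 cells; the curve models S9-positive minus S9-negative response over a 10-point series.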
# [16] = target: Estrogen receptor (Homo sapiens) (UniProt P03372); assay: CCTE_Deisenroth_AIME_384WELL_LUC_Active: CCTE's 384-well Estrogen Receptor Transactivation Assay with AIME metabolic competence (ERTA luciferase; metabolism positive), Deisenroth Lab (AID 2284030; active means hit-call score of the fitted dose curve at least 0.9, where 1 is the maximum)
# Summary of the method: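 Estrogenic luciferase signal in VM7Luc4E2 cells is measured at 24 hour, after chemicals have been preconditioned 2 hours with PB/BNF-induced rat hepatic S9 in alginate. Gain of signal is fitted relative to 17beta-estradiol, across 0.002 - 200 uM.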
# [17] = target: Estrogen receptor (Homo sapiens) (UniProt P03372); assay: CCTE_Deisenroth_AIME_384WELL_LUC_Inactive: CCTE's 384-well Estrogen Receptor Transactivation Assay without AIME metabolic competence (ERTA luciferase; metabolism negative), Deisenroth Lab (AID 2284038; active means hit-call score of the fitted dose curve at least 0.9, where 1 is the maximum;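 further: hits raise estrogen receptor luciferase signal so potencies reflect agonists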)
# Summary of the method: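 Metabolism-negative mode: chemicals (10-point, 0.002–200 uM) held 2 h with alginate-water microspheres, then conditioned medium applied to VM7Luc4E2 cells for 24 h. Luciferase induction referenced to 17beta-estradiol.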
smiles,measurement,setting,value
Cn1cc[nH]c1=S,outcome,[1],inactive
same,outcome,[2],inactive
same,outcome,[3],inactive
same,outcome,[4],inactive
same,outcome,[5],inactive
same,outcome,[6],inactive
same,outcome,[7],inactive
same,outcome,[8],inactive
same,outcome,[9],inactive
same,outcome,[10],inactive
same,AC50,[11],46.6 nM (active)
CCCC(CCC)C(=O)O,outcome,[1],inactive
same,outcome,[2],inactive
same,outcome,[3],inactive
same,outcome,[4],inactive
same,outcome,[6],inactive
same,outcome,[7],inactive
same,outcome,[8],inactive
same,AC50,[9],576 µM (active)
same,AC50,[10],488 µM (active)
same,AC50,[12],5 mM (active)
same,outcome,[11],inactive
OCCC(F)(F)C(F)(F)C(F)(F)C(F)(F)F,outcome,[1],inactive
same,outcome,[2],inactive
same,outcome,[3],inactive
same,outcome,[4],inactive
same,outcome,[5],inactive
same,outcome,[6],inactive
same,outcome,[7],inactive
same,outcome,[8],inactive
same,outcome,[9],inactive
same,outcome,[10],inactive
OC(Cn1cncn1)(Cn1cncn1)c1ccc(F)cc1F,outcome,[1],inactive
same,outcome,[2],inactive
same,outcome,[3],inactive
same,outcome,[4],inactive
same,AC50,[5],3.83 µM (active)
same,outcome,[6],inactive
same,outcome,[7],inactive
same,outcome,[8],inactive
same,outcome,[9],inactive
same,outcome,[10],inactive
same,outcome,[11],inactive
NNC(=O)c1ccncc1,outcome,[1],inactive
same,outcome,[2],inactive
same,outcome,[3],inactive
same,outcome,[4],inactive
same,outcome,[5],inactive
same,outcome,[6],inactive
same,AC50,[7],2.98 µM (active)
same,outcome,[8],inactive
same,outcome,[9],inactive
same,outcome,[10],inactive
CCc1ccc(O)c(C(C)(C)C)c1,outcome,[13],inactive
same,outcome,[14],inactive
same,outcome,[15],inactive
FC(F)(F)COC(OCC(F)(F)F)OCC(F)(F)F,outcome,[1],inactive
same,outcome,[2],inactive
same,outcome,[3],inactive
same,outcome,[4],inactive
same,outcome,[5],inactive
same,outcome,[6],inactive
same,outcome,[7],inactive
same,outcome,[8],inactive
same,outcome,[9],inactive
same,outcome,[10],inactive
same,outcome,[11],inactive
CC(C)c1nnc2ccc(-c3ocnc3-c3cc(F)ccc3F)cn12,outcome,[16],inactive
same,outcome,[17],inactive
same,outcome,[15],inactive
O=C(Cl)C(F)(F)C(F)(F)C(F)(F)C(=O)Cl,outcome,[1],inactive
same,outcome,[2],inactive
same,outcome,[3],inactive
same,outcome,[4],inactive
same,outcome,[5],inactive
same,outcome,[6],inactive
same,outcome,[7],inactive
same,outcome,[8],inactive
same,outcome,[9],inactive
same,outcome,[10],inactive
